In ChEMBL document CHEMBL3988442, “University of Dundee, Small-Polar-MMV Screening Library” (2021):
Hit rate of the full screen: of about 53,000 compounds, about 900 (1.7%) showed an effect of 50% or more. What follows is part of a selection rich in strong results, with near analogues and random picks from the rest.

Tested on: Mycobacterium tuberculosis
Assay: Cornell - Phenotypic assay to identify agents that inhibit growth of Mycobacterium tuberculosis
Assay type: functional
Parameters: scale not given: direction of the effect not stated beside the values
Settings: 10 mM as filed; unlikely as a test dose

SMILES	Percent Effect
CCCc1ccc(OC23CCCN(CC2)C3)c(OC)c1 (stereo not drawn)	51.62%
Cc1cc(C)n(C2CN(Cc3ccccn3)C2)n1	-9.481%
Fc1ccc(Sc2ccccc2CNC2=NCCN2)cc1.I	18.51%
COCCNC(=O)CN1CCCC1c1c(C)nn(C)c1Cl (stereo not drawn)	-22.86%
Cc1cnn(C2CN(Cc3nnc(-c4ccccc4Cl)o3)C2)c1	-48.85%
CCOC1COC2(CCN(c3ccccn3)CC2)C1.O=C(O)C(F)(F)F (stereo not drawn)	3.904%
Cn1ncc2c1NC(=O)CC2c1ccc(Cl)cc1Cl (stereo not drawn)	59.83%
CCc1cn[nH]c1C1CCN(c2cc(C)c3cc(OC)ccc3n2)CC1	4.644%
FC(F)c1nnc2ccc(N3CCC4(CCOC4)C3)nn12 (stereo not drawn)	23.66%
Cc1cc(NC(=O)C(C)N2CCN(c3ccccc3F)CC2)no1 (stereo not drawn)	2.813%
CCn1ccc(-c2cc(NCCCOc3ccccc3C)nc(C)n2)n1	93.67%
Cc1cc(=O)[nH]c(-n2nc(-c3ccccc3)cc2N)n1	94.92%
CNC(=O)[C@@H]1CN(C(=O)CCOC)C[C@H]1c1ccnc(N2CCCC2)n1.Cl	43.65%
CCOC(=O)CCC(=O)N1CCC(CSCc2ccco2)CC1	59.48%
Cc1ccc(CN2CCC3(C2)C(=O)N(CC(C)C)c2ccccc23)s1 (stereo not drawn)	50.09%
CS(=O)(=O)N1CCCC(C(=O)Nc2cnn(Cc3ccc(Cl)cc3)c2)C1 (stereo not drawn)	6.456%
COCCN1C[C@@H]2[C@@H](OC)CCN(S(=O)(=O)c3cccnc3)[C@@H]2C1.O=C(O)C(F)(F)F.O=C(O)C(F)(F)F	21.64%
CC(C(N)=O)N1CCN(c2ncc(Cl)cn2)CC1 (stereo not drawn)	-8.902%
CC(C)C(NC(=O)c1ccc(N2CCOCC2)nc1)c1cccs1 (stereo not drawn)	5.892%
COc1ccccc1OC1CCN(c2nccc(N)n2)CC1	-15.16%
O=C1NC2(CCN(CCc3ccccc3)CC2)CC1c1ccccc1 (stereo not drawn)	19.15%
C[C@H](NC(=O)OC(C)(C)C)c1nnc(S(=O)(=O)Cc2cccc(F)c2)o1	-26.24%
N#Cc1nccnc1N1CCC(CSc2ccccc2)C1 (stereo not drawn)	53.28%
Cc1ccc(CN2Cc3c(C(=O)N4CCOCC4)nn(C)c3C2)s1.O=C(O)C(F)(F)F	15.84%
Cc1nc(C)n(C2CCCN(C(=O)Cc3ccc4c(c3)CCC4)C2)n1 (stereo not drawn)	13.58%
CCCc1nnc(N2CCN(c3ccccc3OCC)CC2)o1	24.59%

SMILES	Percent Effect
O[C@@H]1CN(Cc2cc(Cl)cc3cccnc23)C[C@@H]1O	5.63%
CC(=O)N1CCN(c2cc(C)ncn2)CC(CO)C1 (stereo not drawn)	21.65%
Cn1ncc(Cl)c1C(=O)N1CCc2nc3sccc3c(=O)n2CC1	-13.36%
CC(=O)N1CCc2[nH]cnc2C12CCN(C(=O)Cc1cccs1)CC2	5.963%
COc1ccc2[nH]cc(-c3ccnc(NC4CCCC4)n3)c2c1	104.1%
Cc1cc(C)n(CC2CN(CCC(=O)NC3CCCCC3)CCO2)n1 (stereo not drawn)	-4.136%
Oc1cc(C2CCCCN2Cc2cccs2)nc(-c2ccccn2)n1 (stereo not drawn)	21.14%
COCC1COCCC12CCN(C(=O)COc1ccccc1C)CC2 (stereo not drawn)	-10.81%
CC1CCN(C(=O)NCCc2cc(F)ccc2F)C1 (stereo not drawn)	29.01%
Cc1nnc(CN(Cc2ccccc2Br)C2CC2)o1	42.91%
CC(=O)N1CC(c2n[nH]c3ncccc23)C1	-13.82%
CCC(C)NC(=O)Nc1cccc(OC)c1 (stereo not drawn)	-23.11%
CCN(CCCNC(=O)Nc1ccccc1C(C)C)S(C)(=O)=O	-25.97%
Cc1nc(C2CCN(C(=O)c3ccn(C)n3)CC2)c2sccn12	-12.4%
COC(=O)C(C)NC(=O)CSCc1nc(O)c2cc(C(C)C)sc2n1 (stereo not drawn)	10.11%
COc1cc(OC)cc(-c2noc(CC(N)c3ccccc3)n2)c1 (stereo not drawn)	63.98%
COc1ccc2nnc(C(=O)NC3CCCC3)nc2c1	60.2%
O=C(c1ccco1)N1CCC(n2nc(-c3ccco3)ccc2=O)CC1	11.6%
O=C(c1sccc1Cl)N1CCC(Cn2cc(CO)nn2)CC1	28.9%
CCS(=O)(=O)N1CCC2(CC1)CN(CC1CCOC1)c1ccccc12.O=C(O)C(F)(F)F (stereo not drawn)	-6.416%
O=C(Cn1ncc2c(c1=O)CCCCC2)Nc1cccc2[nH]ccc12	32.47%
Cc1cc(N2CCN(C3CCOCC3)CC(C(=O)N(C)C)C2)ncn1 (stereo not drawn)	3.983%
CSCCC(NC(N)=O)C(=O)NCc1c(C)nn(-c2ccccc2)c1C (stereo not drawn)	-4.034%
Cc1noc(C(C)Nc2ccc(N3CCOCC3)cc2C)n1 (stereo not drawn)	61.87%
Cc1cc(C)n(CCCn2cncc2-c2ccc3c(c2)CC(C)N3C)n1.Cl (stereo not drawn)	63.97%
COCCC(=O)N1CCCC([C@@H]2C[C@H](C(F)F)n3ncnc3N2)C1 (stereo partly drawn)	3.93%

SMILES	Percent Effect
Cc1cccc(CN2CCN(C(=O)c3cc(C4CC4)[nH]n3)CC2)c1	63.11%
Cc1cc(C(=O)NC2CCN(CC(N)=O)CC2)nn1C(C)(C)C	11.5%
Cc1noc(C)c1C(=O)N[C@@H]1CC[C@@H](Oc2ccccc2)[C@@H]1O	21.33%
Cc1nnc(N2CC[C@H]3C[C@@H](C(=O)NC4CCCC4)O[C@H]3C2)s1.O=C(O)C(F)(F)F	-17.08%
CN(Cc1cccs1)C1CCC[C@@H]2CN(C(=O)c3cccn3C)C[C@H]12 (stereo partly drawn)	28.44%
CC1Cc2ccccc2N1Cc1occc1C(=O)O (stereo not drawn)	-3.286%
O=C(O)C(F)(F)F.O=C(O)C(F)(F)F.c1coc(CN2C[C@@H]3CCCO[C@@H]3[C@H](N3CCCC3)C2)c1	-1.356%
Cn1ccc(C(=O)Nc2nccn2Cc2ccccc2Cl)cc1=O	51.57%
O=C(CC1CCc2ccccc21)N1CCC(C(=O)O)(n2ccnc2)CC1 (stereo not drawn)	-2.815%
Cc1cnc(CN(C)Cc2cccc(OC(F)(F)F)c2)cn1	-8.651%
Fc1ccc(Nc2ccc(C3CCN(Cc4ncc[nH]4)CC3)nc2)nc1	12.33%
CN1CCN(C(=O)c2cc(-c3cnc(N4CCCC4)nc3)cn2C)CC1	2.355%
O=C(O)C(F)(F)F.c1cnc(N2CCC3(COCc4cnc(-c5cccnc5)nc43)C2)nc1 (stereo not drawn)	-17.47%
CC(=O)Nc1nc(C2CCN(CC(N)=O)CC2)cs1	1.083%
CC(CC(=O)NS(C)(=O)=O)C1CCCCC1 (stereo not drawn)	-16.66%
Cc1ccc(C(O)CNCc2c(C(C)C)nn(C)c2N(C)C)cc1 (stereo not drawn)	104.4%
Cc1cc(NC(=O)CN2CCCC2c2noc(C3CC3)n2)n(C)n1 (stereo not drawn)	-35.39%
CC(C)c1nc(N2CCC(N3CCCC(O)C3)CC2)c2cnn(C)c2n1 (stereo not drawn)	28.63%
CC(=O)c1c(C)nn(CC(=O)Nc2ccc(F)cc2)c1C	-30.72%
O=C(C1CCC1)N1C[C@@H]2CCN(c3cccnc3)C[C@@H]2C1.O=C(O)C(F)(F)F	-17.68%
O=C(NCc1ccccc1CN1CCOCC1)c1ccc(Br)cc1F	8.243%
O=C1CC(c2ccccc2)c2sc(C(=O)O)c(-c3ccccc3)c2N1 (stereo not drawn)	17.04%
C[C@@H]1CN(C2CCN(c3ccccc3F)CC2)C[C@]1(C)O	-0.763%
O=C(NCCC1COc2ccccc2O1)c1ccc(N2CC(O)C2)nc1 (stereo not drawn)	-14.99%
CN(Cc1cc2cc(F)ccc2[nH]1)C(=O)C1CC(=O)N(C2CC2)C1 (stereo not drawn)	52.25%
CC1=C(C#N)C(=O)NC(=O)/C1=C\c1c(C)nn(-c2ccc(C)cc2)c1O	24.62%

SMILES	Percent Effect
CNc1ncc(CN(C)C(=O)c2c[nH]nc2-c2cccc(F)c2)cn1	11.75%
Cn1ccc(-c2cc(C(=O)N3CCOCC3)c3ccccn23)n1	-21.75%
Cc1csc2c(C3CCN(CCCOc4ccccc4)CC3)nc(C)n12	35.94%
CS(=O)(=O)CCCC(=O)Nc1cc(-c2cccc(F)c2F)n[nH]1	-2.681%
CC(C)(C)Oc1ccc(NCC(=O)NCc2ccco2)cc1	108%
COC(=O)CCCN(C)C(c1cccnc1)c1ccc(F)cc1F (stereo not drawn)	105.8%
Cc1nccn1-c1ccc(=O)n(CCNC(=O)Cc2ccccc2)n1	4.846%
Cc1cc(C(=O)N(CC(F)(F)F)C2CCOCC2)c(C)o1	51.1%
CCCS(=O)(=O)NCCn1ccc(-c2cccs2)n1	-17.91%
C=Cc1cccc(CN(Cc2cnn(C)c2)C2CC2)c1	14.04%
O=C(c1ccc(O)c(Cl)c1)N1CCN(c2nccs2)CC1	19.4%
CC(Cn1cccn1)NCc1nc(-c2ccc3c(c2)OCO3)no1 (stereo not drawn)	3.313%
Cc1nc(CCNC(=O)NC(C)c2ccc3c(c2)OCCO3)cs1 (stereo not drawn)	-7.5%
Cc1cc(N2CCCC2c2nnc3n2CCCCC3)nc(N)n1 (stereo not drawn)	-31.59%
NC(=O)c1ccc(C(=O)N(Cc2ccc(O)cc2)CC2CC2)cc1	-5.401%
Cc1cc(C)nc(Nc2nccnc2C2CCCN(CCO)C2)n1 (stereo not drawn)	54.85%
NC(=O)N1CCc2ncc(CNC(=O)CC3CC3)n2CC1	-19.97%
O=C(CNc1ccc(OCC2CCOCC2)cc1)NCc1ccco1	31.46%
O=C(CSCCN1CCOCC1)N1CCCCCC1	-6.957%
Cc1nc(C)c(C(=O)N2CCc3ccc(F)cc3C2C)o1 (stereo not drawn)	37.91%
CN(C)[C@@H]1CN(Cc2ccc(O)cc2)C[C@H]1c1cn(C)c2ccccc12.Cl	-25.68%
Cc1cc(C)c2[nH]c(=O)c(CN3CCCC4(C3)CN(C)C(=O)O4)cc2c1 (stereo not drawn)	65.13%
CCN1CCn2c(C)cnc2C12CCN(C(=O)c1cscn1)CC2.O=C(O)C(F)(F)F.O=C(O)C(F)(F)F	-12.15%
Oc1ccccc1-c1n[nH]c(C2CC2)n1	-27.03%
Cc1cccc(NC2CCN(C(=O)Nc3ccncc3)CC2)n1	-35.06%
